PubChem BioAssay AID1851 (National Center for Advancing Translational Sciences (NCATS), 2009)
Among all 16,000 compounds or so, about 2,600 (16%) were called active. Another 20% or so got no clear call; they are omitted. A selection follows. Values without a mark were called inactive. The call rests on the fitted dose curve; in most records, active means well fitted curve in the direction sought with a large enough effect; inconclusive means small, poorly fitted or top-dose-only effect, or effect the other way; inactive means no such curve, though single readings can be large or run the other way.

What follows are molecules tested against Cytochrome P450 2D6 (Homo sapiens) (UniProt P10635) (assay: Cytochrome panel assay with activity outcomes). Conditions: recombinant CYP, pro-luciferin dealkylation, luminescence, p450-cyp2d6; series mostly up to 57.1 µM.
Chain of Cytochrome P450 2D6 (Homo sapiens) (P10635 whole entry, looked up): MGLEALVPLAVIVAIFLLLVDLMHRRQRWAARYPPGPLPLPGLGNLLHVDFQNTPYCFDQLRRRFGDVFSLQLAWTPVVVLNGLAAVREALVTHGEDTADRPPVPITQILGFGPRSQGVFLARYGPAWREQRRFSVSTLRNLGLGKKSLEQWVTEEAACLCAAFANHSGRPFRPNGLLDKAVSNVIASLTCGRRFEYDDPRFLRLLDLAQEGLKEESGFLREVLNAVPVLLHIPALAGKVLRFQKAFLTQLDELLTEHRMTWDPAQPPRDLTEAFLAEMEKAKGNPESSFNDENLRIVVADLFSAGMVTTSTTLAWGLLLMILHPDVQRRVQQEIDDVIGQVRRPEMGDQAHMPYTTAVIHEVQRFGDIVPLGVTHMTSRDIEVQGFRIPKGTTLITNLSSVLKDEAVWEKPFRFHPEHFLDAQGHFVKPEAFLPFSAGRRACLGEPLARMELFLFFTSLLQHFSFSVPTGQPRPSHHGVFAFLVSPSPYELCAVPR
On the % scale 0 is the no-effect control and ±100 the full control effect.

SMILES	AC50	activity, negative = inhibition
N[C@H](CCCP(=O)(O)O)C(=O)O	inactive	–
O=C(Nc1ccccc1)N1CCC2(CC1)CCN(C(=O)c1ccco1)CC2	inactive	–
CCN1CCCC1CNC(=O)CSCc1nc(-c2ccccc2C)oc1C (stereo not drawn)	8910 nM (active)	–
COc1ccc(NC(=O)COC(=O)c2c(-c3ccccc3)noc2C)cc1	inactive	–
Cc1cc(C)n(Cc2ccc(NC(=O)c3ccc(COc4ccccc4Br)cc3)cc2)n1	inactive	–
O=C(CCNS(=O)(=O)c1cccs1)N1CCCCCC1	inactive	–
CCN1C(=O)/C(=C/C=C2/SCCN2C)SC1=S	inactive	–
O=C(O)c1ccccc1-c1ccccc1C(=O)Nc1ccc2c(c1)Cc1cc(F)ccc1-2	–	-13.4% [at 11.4 µM]
Nc1nc2c(ncn2COCCO)c(=O)[nH]1	inactive	–
O=C(NCCc1ccccc1)N1c2ccccc2Sc2ccccc21	20000 nM (active)	–
CCC1NC(=S)N(C2CCCCC2)C1=O (stereo not drawn)	inactive	–
O=c1[nH]c(=O)n([C@@H]2C[C@H](O)[C@H](CO)O2)cc1C(F)(F)F	inactive	–
CCCC(=O)NNC(=O)CCC(=O)NCc1ccccc1	inactive	–
Cc1noc(C)c1C(=O)N1CCC2(CCCN(Cc3ccccc3)C2)CC1	inactive	–
C1CNCCOCCNCCN1	inactive	–
CCOc1ccc(NC(=O)c2nnn(CC(=O)Nc3ccccc3OC)c2N)cc1	inactive	–
CCCC[C@@H]1C[C@H]1C(NC(=O)c1ccccc1)c1ccccc1C(F)(F)F (stereo partly drawn)	inactive	–
COC(=O)[C@@H]1CC[C@H](C)[C@@H](c2ccc(C)cc2)N1C(=O)c1ccc(/C=N\OC[C@@H](O)COCc2ccco2)cc1	–	-0.0575% [at 11.4 µM]
C[n+]1ccccc1/C=N\O	inactive	–
Cn1c2c(c(=O)n(C)c1=O)CN(CCN1CCNCC1)CN2	inactive	–
COC(=O)c1ccc(C(=O)OC)c(NC(=S)N2CCN(c3ccccc3)CC2)c1	inactive	–

SMILES	AC50	activity, negative = inhibition
CCNC(=S)N1CC(C)OC(C)C1 (stereo not drawn)	inactive	–
CCCc1ccc(C2C3=C(CC(C)(C)CC3=O)NC3=C2C(=O)c2ccccc23)cc1 (stereo not drawn)	inactive	–
COc1cccc2c1C(=O)c1c(O)c3c(c(O)c1C2=O)C[C@](O)(C(=O)CO)C[C@H]3O[C@@H]1C[C@H](N)[C@H](O)[C@H](C)O1	–	-14.4% [at 25.6 µM]
CCc1ccccc1NC(=O)c1nnn(CC(=O)Nc2cccc(C)c2C)c1N	inactive	–
NS(=O)(=O)c1cc(C(=O)O)cc(N2CCCC2)c1Oc1ccccc1	–	1.59% [at 25.6 µM]
CCNc1ncc2nc(-c3cccs3)c(=O)n(Cc3cccc(OC)c3)c2n1	inactive	–
O=P(O)(COc1ccccc1)COc1ccccc1	inactive	–
CCc1ccc(N2C(=O)/C(=C/c3cccs3)N(CC(=O)OC)C2=S)cc1	794 nM (active)	–
CSc1nc(C2CC2)cc(-c2cccs2)c1C#N	inactive	–
O=C(NNS(=O)(=O)c1ccc(Cl)cc1)c1cnn(-c2ccccc2)c1-n1cccc1	2000 nM (active)	–
Cc1onc(-c2ccccc2Cl)c1C(=O)Nc1nnc(Cc2ccc(Cl)cc2)s1	inactive	–
Cc1nc2cncnc2n(-c2ccccc2)c1=O	inactive	–
O=c1c(Cc2ccccc2)c(O)nc2n1CCS2	inactive	–
COc1ccc(S(=O)(=O)N2CCC(N3CCCCC3)CC2)cc1	316 nM (active)	–
CCOc1cc(C2NN=C(c3ccccc3)S2)ccc1OCc1ccccc1Cl (stereo not drawn)	inactive	–
CN(Cc1ccco1)c1nc(-c2ccccc2C(F)(F)F)nc2ccccc12	7940 nM (active)	–
CCn1c(CC(C)C)n[nH]c1=S	inactive	–
Cc1cccc(-c2c3c(=O)n(C)c(=O)n(C)c3cn2C2CCCCC2)c1	inactive	–
CCc1c(C(=O)O)[nH]c2ccc(Br)cc12	inactive	–
Cc1cccc(Nc2cc(Cl)nc(SCC(=O)O)n2)c1C	3160 nM (active)	–
CC(=O)Nc1ccc(C2=NN(CC#N)C(=O)SC2)cc1	inactive	–

SMILES	AC50	activity, negative = inhibition
O=C(CSCc1cccc(Br)c1)N/N=C/c1ccc2c(c1)OCO2	2000 nM (active)	–
O=C(CN(C(=O)CSc1nc2ccccc2o1)c1cccc(F)c1)NC1CCCCC1	12600 nM (active)	–
O=C(c1cc2sccc2n1Cc1ccccc1)N1CCN(c2nc3ccccc3s2)CC1	inactive	–
CC(=O)c1ccc(NC(=O)C2(c3ccccc3)CCOCC2)cc1	inactive	–
COC(=O)N1CCC[C@@]2(CCN(c3ccccn3)C2)C1	12600 nM (active)	–
Cc1nn2c([nH]c(=O)c3ccccc32)c1C=O	inactive	–
O=C1CCCc2ccccc2N1Cc1ccccc1Cl	inactive	–
N#CCCn1c(=O)c(CCc2ccccc2)nc2cnc(OCc3ccccc3)nc21	inactive	–
COc1ccc(NC(=O)N2CCC3(CC2)CCN(C(=O)c2ccco2)CC3)cc1	inactive	–
O=C(O)/C(=C\c1ccc(O)cc1)c1cccc2ccccc12	–	-6.42% [at 11.4 µM]
Clc1ccc(Nc2ncn[nH]2)cc1	inactive	–
O=C(N/N=C(\c1ccccc1)c1cccnc1)C(O)(c1ccccc1)c1ccccc1	inactive	–
O=S(=O)(O)c1cc(N=Nc2cccc3ccccc23)c(O)c2ncccc12	–	-9.94% [at 11.4 µM]
O=C(N/N=C/C=C/c1ccc([N+](=O)[O-])cc1)c1cccs1	inactive	–
Cn1c(=O)cc(OCCCC(=O)N2CCN(c3ccccc3)CC2)c2ccccc21	inactive	–
O=C(O)c1cccc2cccc(-c3cccc4cccc(C(=O)O)c34)c12	–	-12.7% [at 11.4 µM]
N#C/C(=C\c1cn[nH]c1-c1ccccc1)C(=O)NC1CCCCCC1	28200 nM (active)	–
CN(C)Cc1ccc(C(C)(C)C)cc1-c1cc(C(C)(C)C)ccc1CN(C)C	–	-2% [at 11.4 µM]
c1ccc(CN(CC2=NCCN2)c2ccccc2)cc1	2510 nM (active)	–
O=C(O)C1CCC(=O)N(C2CC2)C1c1ccccc1 (stereo not drawn)	inactive	–
COc1ccc(-n2c(=O)c(-c3cccs3)nc3cnc(N4CCOCC4)nc32)cc1	inactive	–
